The values that follow come from ChEMBL document CHEMBL4513216, “Probing the Open Global Health Chemical Diversity Library for Multistage-Active Starting Points for Next-Generation Antimalarials” (ACS Infect Dis, 2020).

Hit rate of the full screen: of about 69,000 compounds, about 8,600 (12%) showed an effect of 50% or more. The sample as a whole holds a higher share of strong results than the screen did.

In the assay the test system is Plasmodium berghei. The experiment in a line: Screen against P. berghei liver stage (PbLuc), transformed with Luciferase, at 10uM. Format: functional, HepG2. The conditions noted are these: tested at 10 uM.
As to `CCS(=O)(=O)N1CCC2(CCN(CC(=O)N(C)C)C2=O)CC1`, the INHIBITION is on record as 37.1%.
Turning to `CCc1noc(CN2CCN(C(=O)Cc3ccc(F)cc3)CC2)n1`, the INHIBITION was 52.4%.
Consider `CN(C)CCN1C(=O)CCCC12CCCN(C(=O)c1ccncc1)C2` (stereo not given), for which the INHIBITION was 5.68%.
To `CC(C)(C)c1nnc(CNc2cc(F)ccc2OCC2CCCO2)o1` (stereo not given) belongs 35.5%; to `CCc1ccc(S(=O)(=O)Nc2cnccc2C)s1`, 29.85%.
Regarding `Fc1ccc(-c2noc(CN3CCC(c4cc[nH]n4)CC3)n2)cc1`, the INHIBITION worked out at 34.6%.
For `CN(Cc1ccsc1)C(=O)CN1CCCCC1Cn1cccn1` (stereo not given), the INHIBITION was -96.9%.
For `Cn1c(CN2CCN(c3cccnc3)CC2)cc2ccccc21`, the INHIBITION came to 27.4%.
To `N[C@H]1CN(CCCOc2ccccc2)C[C@@H]1C1CC1` belongs 53.8%.
In the case of `O=C(c1cccnc1)N1CCC2(CCN(C(=O)c3ccco3)CC2)C1`, the INHIBITION turned out to be 59.3%.
`CCC1COCCN1C(=O)NCc1cccc(-c2cnn(C)c2)c1` (stereo not given): the INHIBITION was 21.2%.
As to `CN(CCNC(=O)Nc1ccn(C)n1)Cc1ccc(F)cc1`, the INHIBITION amounted to 52.7%.
On to `CN(C)c1nc2c(c(N3CCC(O)CC3)n1)CN(CC1CCNC1)CC2` (stereo not given), for which the INHIBITION is recorded as 18.5%.
`Cc1cccc(C(=O)Nc2cccc3c2CCCC3)n1`: the INHIBITION came to -45.5%.
To `CCC(C)C(=O)N(Cc1ccccn1)C1CC1` (stereo not given) belongs 36.9%; to `CC(C)CN(Cc1ccc(O)c(C(=O)O)c1)Cc1ccccn1`, 43.9%.
To `CC1CN(C)CCN1C(=O)c1ccn(-c2ccc(F)cc2)n1` (stereo not given) belongs 56.6%.
Turning to `CCN1CCC2(C=C(C(=O)NC3CC3)c3ccccc32)CC1`, the INHIBITION worked out at 12.4%.
Consider `c1cc(CN2CCc3cncnc3C2)c2c(c1)OCCO2`, for which the INHIBITION worked out at 41.6%.
For the compound `CC1CCN(c2cc(CCC3CCCN3)ncn2)CC1` (stereo not given), the INHIBITION is 34%.
To `CCc1cc(NCC(N)=O)nc(N2CCCCC2)n1` belongs 32%.
`CC1CN(C)CCN1C(=O)c1cnc2c(cnn2C2CCCC2)c1` (stereo not given): the INHIBITION came to 31.2%.
`CN(C)CC(=O)N1C[C@H]2CCC[C@@]2(COc2ccccn2)C1`: the INHIBITION is given as 52.9%.
As for `Cc1cncc(C2CCCN2CCO)n1` (stereo not given), the INHIBITION was 0.696%.
As to `COc1ccccc1N1CCN(C(=O)CCn2ccnc2C)CC1(C)C`, the INHIBITION turned out to be 6.31%.
In the case of `CCC(CN1CCOCC1)NC(=O)Cc1c(C)[nH]c2cc(C)cc(C)c12` (stereo not given), the INHIBITION is reported as 6.32%.
On to `N#Cc1ccc(Oc2cc(F)c(CN3CCCC3)c(F)c2)nc1`, for which the INHIBITION is reported as 26%.
With `COC(=O)[C@H](C)NC(=O)Cn1ccc2ccc(F)cc21`, the INHIBITION came to 50.8%.
Take `CN1CCCC(Cc2cc(N(C)C)ncn2)C1` (stereo not given): the INHIBITION is 38.7%.
As for `CCC1=N[C@@]2(CC[C@@H]3CN(Cc4ccc(Cl)cc4)C[C@@H]32)C(=O)N1C`, the figure is 50.6%; as for `CNC(=O)[C@H]1C[C@H]2CN(C(=O)Nc3ccccc3)C[C@@H]1O2`, -26.5%.
Consider `N#CC1(NC(=O)c2ccc(F)cc2OC(F)F)CCOCC1`, for which the INHIBITION was found to be 8.12%.
As to `Cc1[nH]c(=O)[nH]c(=O)c1CN1CCCC(CCc2c(F)cccc2F)C1` (stereo not given), the INHIBITION came to 6.8%.
As for `CSCC(=O)N1C[C@@H](C)[C@](O)(C(C)C)C1`, the INHIBITION amounted to 5.23%.
As for `OCCN1CCCCC1c1cc[nH]n1` (stereo not given), the figure is 6.26%.
As to `O=C(CCn1ccnc1)N1CC[C@H](Oc2ccc(F)cc2)[C@@H](O)CC1`, the INHIBITION is 32.05%.
For the compound `O=C(C1CCCC1)N1CCC(C(O)c2ccc(F)cc2)CC1` (stereo not given), the INHIBITION amounted to 31.7%.
In the case of `Cc1n[nH]cc1CNC1CCN(c2ccc(F)cc2)CC1`, the INHIBITION was 49.9%.
To `O=C(CCCc1ccccn1)Nc1cccc(N2CCCNC2=O)c1` belongs 11.2%; to `O=C(Cc1ccccn1)N1CCC(c2noc(-c3ccncc3)n2)CC1`, -8.12%; to `c1ccc(-c2nnc3n2CCN(c2nc(C4CC4)ns2)C3)cc1`, -57.3%.
Consider `CCc1cc(=O)n(CC(=O)N2CCC(C)CC2)c(-c2ccccc2)n1`, for which the INHIBITION amounted to 57.3%.
On to `c1ccc(CCNCC2Cn3nncc3CO2)cc1` (stereo not given), for which the INHIBITION is 33%.
As to `Cc1nn(C)c(N2CCOCC2)c1CNCc1ccccc1CO`, the INHIBITION is -25.9%.
With `O=C(c1ccc[nH]1)N1CCc2nnc(Cn3cccn3)n2CC1`, the INHIBITION is recorded as 43.4%.
To `Cn1ccnc1CN1C(=O)CO[C@H]2CN(CCCc3ccccc3)C[C@H]21` belongs 27.5%; to `Cn1cc(N2CC3(CCN(Cc4ccsc4)CC3)OCC2=O)cn1`, 54.4%; to `CS(=O)(=O)CCn1ccc(NC(=O)Cc2ccccc2Cl)n1`, 25.2%.
As to `CC(C)OCCC(=O)NCC(O)c1c(Cl)cccc1Cl` (stereo not given), the INHIBITION is on record as 17.8%.
As to `COCCNC(=O)[C@H]1C[C@H]2OCC[C@H]2N(Cc2ccoc2)C1`, the INHIBITION is 31.1%.
`CCN(CC)Cc1ccc(C(=O)N2CCN(CC(C)O)CC2)o1` (stereo not given): the INHIBITION is given as 21.5%.
To `O=C(NCCc1cccs1)[C@]12COC[C@H]1CN(Cc1ccncc1)C2` belongs 54.8%; to `Cc1cccc(C)c1OC1CCN(Cc2ccn(C)c(=O)c2)CC1`, 58%.
Turning to `CCc1cc(N[C@@H](CC(C)C)C(N)=O)n2nc(C)c(C)c2n1`, the INHIBITION came to 47.7%.
To `COc1cccc(C2CCCN2C(=O)c2cc3c(nc2OC)CCC3)c1` (stereo not given) belongs -10.8%.
